Assay outcomes (PubChem)
Glioma ERSR ind = qHTS for Inducers of the Endoplasmic Reticulum Stress Response (ERSR) in Human Glioma: qHTS. U87-MG GRP78 promoter luciferase reporter, 16 h. Potency, µM, without a hit: at the top dose activation, most hits filed as activators. 420,000 compounds, 0.02% hits. AID 602332, 2012; note: potency is the fitted concentration of half-maximal effect; series mostly up to about 76 µM; % of control where 0% means no effect; nearly all actives have a fitted effect of over 35% in size
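Stably transfected U87-MG glioma cells carrying a GRP78-based luciferase sensor; 16 h compound incubation. Luminescence end-point read 10 min after Bright-Glo addition at room temperature.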
PTHR1 ag = qHTS for PTHR1 Agonists: Primary Screen; AID 743266, 2014; Potency, µM (doses to about 115 µM), for inactives: at the top dose activation, actives largely listed as activators; Parathyroid hormone/parathyroid hormone-related peptide receptor (Homo sapiens), Q03431; HEK293 GP2 PTHR1 cells, GloSensor cAMP luminescence, 1 h; 410,000 compounds, 0.075% hits; note: potency is the fitted concentration of half-maximal effect; nearly all actives have a fitted effect of over 55% in size
Target sequence (Q03431 whole entry, looked up): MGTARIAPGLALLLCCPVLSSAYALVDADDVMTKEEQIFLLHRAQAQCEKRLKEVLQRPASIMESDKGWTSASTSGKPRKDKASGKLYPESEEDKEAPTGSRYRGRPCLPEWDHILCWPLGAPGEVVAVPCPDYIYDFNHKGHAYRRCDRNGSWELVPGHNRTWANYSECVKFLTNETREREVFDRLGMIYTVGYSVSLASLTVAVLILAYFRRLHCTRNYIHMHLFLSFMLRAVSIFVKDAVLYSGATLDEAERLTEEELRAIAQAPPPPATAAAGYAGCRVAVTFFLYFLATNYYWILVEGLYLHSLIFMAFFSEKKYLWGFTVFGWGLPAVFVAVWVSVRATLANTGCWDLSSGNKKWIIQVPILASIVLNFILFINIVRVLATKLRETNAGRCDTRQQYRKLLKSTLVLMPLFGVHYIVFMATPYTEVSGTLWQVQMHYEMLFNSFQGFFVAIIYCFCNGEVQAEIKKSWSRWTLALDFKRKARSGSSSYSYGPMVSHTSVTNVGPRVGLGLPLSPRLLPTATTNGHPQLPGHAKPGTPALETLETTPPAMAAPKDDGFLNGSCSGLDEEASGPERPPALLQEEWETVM
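HEK-293-derived GP2 cells expressing PTHR1 and a GloSensor cAMP reporter, 3,000/well, plated overnight, given luciferin plus IBMX (each 0.5 mM as added) for 1 h at 37 °C, then compound for 1 h at 37 °C. Luminescence was read after 15 min at room temperature.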
RXFP1 ag = qHTS Assay for Agonists of the Relaxin Receptor RXFP1 | Relaxin receptor 1 (Homo sapiens), Q9HBX9 | HEK293T-RXFP1 cAMP TR-FRET, 30 min; response scale: percent of porcine relaxin response, buffer zero | Potency, µM (highest dose often 57.5 µM), without a hit: at the top dose activation, hits mostly activators | 370,000 compounds, 0.3% hits; note: potency is the fitted concentration of half-maximal effect; % is set by controls: 0 for no effect and ±100 for the full control effect; nearly all actives have a fitted effect of over 60% in size
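Agonist response is measured as cAMP accumulation in an RXFP1-transfected HEK293T line under PDE4 inhibition. Values are scaled between buffer-only and 29 nM porcine relaxin, and EC50s come from standard Hill equation fits.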
RXFP1 antagonist = qHTS Assay for Antagonists of the Relaxin Receptor RXFP1. 350,000 compounds, 0.59% hits. HEK293-RXFP1, relaxin-stimulated cAMP HTRF, 30 min; active compounds read low. activity change, negative = inhibition, % at 57.5 µM. Relaxin receptor 1 (Homo sapiens), Q9HBX9. AID 1259400, 2018;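 active = activity change of -60% or lower, but not beyond a set lower limit; inconclusive = change between -60% and -40%, or beyond the set limit; inactive = change above -40%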; note: % is set by controls: 0 for no effect and ±100 for the full control effect
KCNH2 WT inh = qHTS for Inhibitors of KCHN2 3.1: Wildtype qHTS. Voltage-gated inwardly rectifying potassium channel KCNH2 (Homo sapiens), Q12809. U2OS, BacMam KCNH2, thallium flux FluxOr; active compounds read low. activity change, % at 1.84 µM. 340,000 compounds, 0.37% hits;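 active = maximum activity change below -70%; inconclusive = maximum activity change between -70% and -50%; inactive = maximum activity change above -50%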; note: % is set by controls: 0 for no effect and ±100 for the full control effect
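U2OS cells were transduced with wild-type KCNH2 virus (2.03 x 10^8 / mL) for 4 h at room temperature, then cultured overnight at 37 C. Thallium flux was read with FluxOr dye. Rate constants were normalized to DMSO controls.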
KCNH2 3.1 block = qHTS for Inhibitors of KCHN2 3.1: Mutant qHTS | U2OS KCNH2 3.1, thallium flux FluxOr; active compounds read low | AID 720553, 2013 | 340,000 compounds, 0.95% hits | activity change, % (tested at about 1.8 µM) | Potassium voltage-gated channel subfamily H member 2, brain isoform KCNH2 3.1 (human);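 active = maximum activity change below -70%; inconclusive = maximum activity change from -70% to -50%; inactive = maximum activity change above -50%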;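 note: thallium influx rate constant from kinetic fluorescence after stimulation buffer; % is set by controls: 0 for no effect and ±100 for the full control effect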
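Virally transduced U2OS (3.1 isoform, 4 h infection in dark at RT) → overnight 37 C → FluxOr + Red40 in HBSS/HEPES, 45 min → stimulation buffer, 2 min kinetic read → rate constant vs DMSO controls.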
Numbers without * were called inactive; i = inactive; ? = inconclusive; · = no result shown; [ ] = dose if it differs, or a comment. Rows were chosen to be rich in hits. Some 1.4% of all compounds tested hit in one or more screens of this group. Unless noted, calls come from the whole dose curve; as a rule, active = well fitted curve in the direction sought with a large enough effect; inconclusive = small, poorly fitted or top-dose-only effect, or another doubt; inactive = no such curve, though single readings can be large; an effect the other way counts as inactive or inconclusive.

SMILES | Glioma ERSR ind | PTHR1 ag | RXFP1 ag | RXFP1 antagonist | KCNH2 WT inh | KCNH2 3.1 block
Cc1ccccc1-c1csc(N)n1 | -1% | i | · | 1 | -1 | 3
COc1ccc(NC(=O)CCN2CCN(C/C=C/c3ccccc3)CC2)cc1 | -4% | i | 0% | -2 | 24 | -105*
Cc1cccc(N(CC(=O)NC(C)C)C(=O)CCC(=O)Nc2nccs2)c1 | 0% | -20% | 0% | 1 | 8 | 5
Cc1c(C(=O)Nc2ccccc2C(=O)N2CCOCC2)cccc1[N+](=O)[O-] | -4% | i | 1% | · | -4 | 22
O=C(CSc1nnc(-c2ccccn2)n1Cc1ccco1)Nc1ccc2c(c1)OCO2 | -4% | i | 3% | 3 | -5 | 3
CCc1ccc(CN2CCCC(CNS(=O)(=O)c3ccc(OC)cc3)C2)cc1 (stereo unspecified) | -3% | 2% | 1% | -14 | -26 | -71*
CCOC(=O)C1=C(C)N=C2SC(C)C(=O)N2C1c1ccccc1 (stereo unspecified) | -3% | i | -1% | -5 | -9 | -94*
CC(C)CCn1c(N2CCN(Cc3ccccc3)CC2)nc2c1c(=O)[nH]c(=O)n2C | · | · | 2% | · | · | ·
CN1CCN(c2ccc(S(=O)(=O)N3CCCCC3)cc2NC(=O)/C=C/c2ccc(OC(F)F)cc2)CC1 | -5% | -14% | 0% | -24 | 54 | -15
CC(C)(C)n1nnnc1C(c1ccccc1)N1CCN(c2ncccc2C(F)(F)F)CC1 (stereo unspecified) | · | -43% | · | · | · | ·
COc1ccc(-n2nc(C(=O)c3cccs3)cc(-c3nc4ccccc4[nH]3)c2=N)cc1 | -1% | i | 3% | 28 | 6 | -9
Cc1ccc(C(=O)N2CCN3C(=O)c4ccccc4C23c2ccc(Cl)cc2)cc1 (stereo unspecified) | 0% | -3% | -1% | -11 | -14 | -76*
CCn1c(SCC(=O)c2ccc(Cl)cc2)nnc1C(C)C | ? | -6%[57.5 µM] | 1% | -8 | -1 | -19
CCCN(c1ccc(OCC)cc1)c1ncnc2nc[nH]c12 | -2% | i | 1% | · | -8 | -90*
O=C1NCCOC(=O)[C@@H](Cc2ccc(F)cc2)C/C=C\C[C@@H]1CC(=O)N(CCO)Cc1ccccc1 | -1% | -21% | · | · | 9 | 8
CCC(C)(C)c1ccc(OC(=O)c2cccnc2Cl)cc1 | 7% | -19% | 0% | -21 | -3 | -2
Cn1c(-c2ccc(Br)cc2)cnc1NCc1ccc(C#N)cc1 | -4% | -77% | 1% | -3 | 36 | -36
CC(C)N(Cc1ccccc1)C(=O)C1CCCN(c2ncnc3c2nc2n3CCCCC2)C1 (stereo unspecified) | -5% | -25% | 6% | 0 | -6 | -98*
CCN1CCN(C(CNS(=O)(=O)c2cccs2)c2cccnc2)CC1 (stereo unspecified) | -1% | i | 0% | 8 | 16 | -462*
O=c1cc(-c2ccco2)nc(SCc2cccc(Cl)c2)[nH]1 | -2% | i | -1% | -1 | -5 | -6
S=c1[nH]nc(Nc2ccc(Cl)cc2)s1 | -5% | -24% | 0% | -14 | 12 | -91*
CCOc1ccc(CN2CCN(c3ncnc4scc(-c5ccccc5)c34)CC2)cc1 | -3% | -28% | -1% | -18 | -141* | -116*
CC1(C)Oc2ccc(NC(=O)C3COc4ccccc4O3)cc2O1 (stereo unspecified) | -11% | -17%[57.5 µM] | 1% | -12 | -145* | -172*
CC1CCN(c2ccc(C=O)o2)CC1 | -1% | i | -1% | 5 | · | -196*
O=[N+]([O-])c1cccnc1Oc1ccc(C2SCCS2)cc1 | 5% | -27% | -1% | -4 | -153* | 16
SMILES | Glioma ERSR ind | PTHR1 ag | RXFP1 ag | RXFP1 antagonist | KCNH2 WT inh | KCNH2 3.1 block
CC(C)c1nnc(NC(=O)CCC(=O)N2CCN(c3ccc(Cl)cc3)CC2)s1 | 0% | -1% | -1% | -67* | -5 | -13
CCOC(=O)c1sc2nc(C)[nH]c(=S)c2c1C | -3% | -8% | 28µM* | 34 | -19 | -7
CCOc1ccccc1NC(=O)Cn1nnc(C(=O)Nc2ccc(C)cc2)c1N | -5% | i | 0% | -5 | -127* | -7
CCN1CCN(S(=O)(=O)c2ccc(Cl)c(C(=O)Nc3ccccc3N3CCCCC3)c2)CC1 | -2% | i | 0% | -24 | 15 | -47
Cc1cc2nc(-c3ccc(SCc4ccc(C(=O)O)cc4)nc3)[nH]c2cc1C | 4% | -42% | 4% | -98* | 0 | -2
CCN(CC)CCCN(C(=O)c1cccc(C)c1)c1nc(-c2ccc(OC)cc2)cs1 | -3% | -12% | -3% | 11 | -81* | -73*
Cc1ccc(S(=O)(=O)Nc2cc(-c3ccc(Cl)cc3)nn2C)cc1 | -4% | i | 5% | -7 | -18 | -174*
Cn1cc(Br)c(NC(=O)/C=C/C(=O)O)n1 | -2% | i | -2% | -1 | -6 | -122*
O=C(COc1ccc(-c2ccccc2)cc1)N1CCN(S(=O)(=O)Cc2ccccc2)CC1 | -5% | -4% | -2% | -1 | -3 | -75*
CCOC(=O)c1c(NC(=O)c2nn(CC)cc2Br)sc(C)c1C | 1% | -15%[57.5 µM] | 1% | 6 | 6 | -72*
Cc1c(C(=O)NN2CCCCC2)nn(-c2ccc(Cl)cc2Cl)c1-c1ccc(Cl)cc1 | 3% | · | · | -71* | · | ·
O=C(Oc1cc(Cl)ccc1Cl)C1=CC=CN2CCS(=O)(=O)N=C12 | -3% | -25% | 0% | 3 | 3 | 11
Cc1ccc(NC(=O)N2CCC(C(=O)c3ccc(F)cc3)CC2)cc1 | -3% | i | 2% | -17 | 1 | 16
COc1ccc(/C=C2\SC(=O)N(CCC(=O)Nc3ccccc3)C2=O)cc1OC | -6% | i | -12% | 4 | -2 | 0
